Our source for the inhibition values is ChEMBL document CHEMBL1961873, “Compounds: GSK PKIS; Assays: Nanosyn kinase panel” (2012).

Where “and” joins values, the source holds several entries; their conditions need not be identical. Identical values can stand only once.

Sequence of Mitogen-activated protein kinase 1 (Homo sapiens) (P28482 whole entry): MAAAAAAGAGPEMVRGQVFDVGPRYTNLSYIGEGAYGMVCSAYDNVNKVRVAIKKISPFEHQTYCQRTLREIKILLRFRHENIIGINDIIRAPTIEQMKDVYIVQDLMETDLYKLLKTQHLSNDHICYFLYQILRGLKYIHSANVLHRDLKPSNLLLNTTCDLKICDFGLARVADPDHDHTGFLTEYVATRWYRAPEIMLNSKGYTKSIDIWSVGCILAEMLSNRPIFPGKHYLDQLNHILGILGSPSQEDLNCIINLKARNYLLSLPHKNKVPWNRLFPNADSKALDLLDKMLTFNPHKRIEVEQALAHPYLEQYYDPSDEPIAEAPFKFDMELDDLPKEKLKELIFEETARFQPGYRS

The first experiment concerns the target Mitogen-activated protein kinase 1 (Homo sapiens) (UniProt P28482). To be noted: at 0.1 µM.
`Cc1c2ccc(N(C)c3ccnc(Nc4cccc(S(N)(=O)=O)c4)n3)cc2nn1C`: the inhibition amounted to 4.96%.

`N#Cc1cccc(Nc2ncc(-c3ccccc3)o2)c1`: the inhibition stood at 1.39%.

Consider `CC1=C(C(=O)Nc2ccc3[nH]ncc3c2)C(c2ccc(F)cc2)N=C(c2ccc(C(F)(F)F)nc2)N1` (stereo unspecified), for which the inhibition was -1.73%.

Turning to `NS(=O)(=O)c1ccc(N/N=C2\C(=O)Nc3cccc(CCc4ccncc4)c32)cc1`, the inhibition stood at 0.92%.

With `O=C(O[C@H]1CN[C@H](C#Cc2cc3ncnc(Nc4ccc5c(cnn5Cc5ccccc5)c4)c3s2)C1)N1CCOCC1`, the inhibition came to 0.84%.

Consider `CS(=O)(=O)Nc1ccc(-c2cc(-c3ccccc3)cc(C(N)=O)c2N)cc1`, for which the inhibition is 4.56%.

Turning to `FC(F)(F)CNc1nccc(-c2cnn3ncccc23)n1`, the inhibition is 3.24%.

As for `CS(=O)(=O)CCNCc1ccc(-c2ccc3ncnc(Nc4ccc(OCc5ccccc5)cc4)c3c2)o1`, the inhibition worked out at 4.02%.

For the compound `CN(C)CCNC(=O)Nc1ccc(N(C)c2ccnc(Nc3ccc(CS(C)(=O)=O)cc3)n2)cc1`, the inhibition was 5.77%.

With `NC(=O)c1ccc2c(-c3ccnc(NCCCO)n3)c(-c3ccc(F)cc3)nn2c1`, the inhibition came out at 1.98%.

Consider `c1ccc(-c2n[nH]cc2-c2ccnc(-c3ccc(OCCn4ccnc4)cc3)c2)nc1`, for which the inhibition came to 1.6%.

In the case of `c1cnn2ncc(-c3ccnc(NCCCN4CCOCC4)n3)c2c1`, the inhibition came out at 2.95%.

Turning to `CN1CCC(n2cnc(-c3ccc(F)cc3)c2-c2ccnc(NCCO)n2)CC1`, the inhibition is 2.94%.

As for `COc1cc(N2CCN(C(C)C)CC2)ccc1Nc1nc(Nc2cccc3ncccc23)c2cc[nH]c2n1`, the inhibition was -2.97%.

`COc1ccc(Nc2ncc(-c3ccccc3)o2)cc1OC`: the inhibition was -0.07%.

As for `CC1=C(C(=O)Nc2ccc3[nH]nc(C)c3c2)C(c2ccc(C(F)(F)F)cc2)CC(=O)N1` (stereo unspecified), the inhibition amounted to 6.06%.

For a further experiment the target is unchanged. To be noted: at 1 µM.
`CNC(=O)c1ncccc1Nc1nc(Nc2cc3c(cc2OC)CCCN3C(=O)CN(C)C)nc2[nH]ccc12`: the inhibition came to 6.21%.

`Cc1ccc(-c2cc3c(NC(=O)C4CC4)ncnc3o2)cc1`: the inhibition came out at 4.73%.

`CNC(=O)c1sc(-n2cnc3cc(OC)c(OC)cc32)cc1OCc1ccccc1C(F)(F)F`: the inhibition stood at 6.09%.

As to `O=C(O[C@H]1CN[C@H](C#Cc2cc3ncnc(Nc4ccc5c(ccn5Cc5cc(F)ccc5F)c4)c3s2)C1)N1CCOCC1`, the inhibition was found to be 5.12%.

Consider `CN1CCN(Cc2ccc(-c3cc4ncnc(Nc5ccc(OCc6cccc(F)c6)c(Cl)c5)c4s3)o2)CC1`, for which the inhibition is 4.78% and 9.62%.

As for `CCn1c(-c2nonc2N)nc2cncc(C(=O)NCCNC)c21`, the inhibition was 6.64%.

Turning to `CCS(=O)(=O)c1ccc(OC)c(Nc2ncc(-c3cccc(F)c3)o2)c1`, the inhibition was determined as 7.09%.

As to `COC(=O)Nc1nc2cc(Oc3ccc(NC(=O)Nc4ccccc4)cc3)ccc2[nH]1`, the inhibition is 2.22%.

For the compound `COc1c(C(N)=O)cc(-c2ccc(Cl)cc2)cc1-c1ccc(S(N)(=O)=O)cc1`, the inhibition was 5.86%.

As to `CC1(C)CC(n2cnc(-c3ccc(F)cc3)c2-c2ccnc(N)n2)CC(C)(C)N1`, the inhibition was -0.08%.

On to `CCCNc1cccc(-n2ncc3c(N/N=C/c4ccncc4)ncnc32)c1`, for which the inhibition came out at 1.54%.

`CN(c1ccc(NC(=O)NCCN2CCOCC2)cc1)c1ccnc(Nc2ccc(CS(C)(=O)=O)cc2)n1`: the inhibition came to 8.36%.

Take `CCOc1ccc2c(-c3ccnc(Nc4cc(OC)cc(C(F)(F)F)c4)n3)cnn2n1`: the inhibition turned out to be 0.63%.

On to `COc1cccc(-n2ncc3c(N/N=C/c4ccc(C(=O)NCCN(C)C)cc4)ncnc32)c1`, for which the inhibition was 4.38%.

As for `COc1ccc(-c2nn3ncccc3c2-c2ccnc(Nc3ccc(F)c(F)c3)n2)cc1`, the inhibition amounted to 5.09%.

For the compound `Cc1c2ccc(N(C)c3ccnc(Nc4cccc(S(N)(=O)=O)c4)n3)cc2nn1C`, the inhibition was 5.77%.

For `N#Cc1cccc(Nc2ncc(-c3ccccc3)o2)c1`, the inhibition was determined as 3.01%.

With `CC1=C(C(=O)Nc2ccc3[nH]ncc3c2)C(c2ccc(F)cc2)N=C(c2ccc(C(F)(F)F)nc2)N1` (stereo unspecified), the inhibition amounted to 3.17%.

`NS(=O)(=O)c1ccc(N/N=C2\C(=O)Nc3cccc(CCc4ccncc4)c32)cc1`: the inhibition turned out to be 0.88%.

For `O=C(O[C@H]1CN[C@H](C#Cc2cc3ncnc(Nc4ccc5c(cnn5Cc5ccccc5)c4)c3s2)C1)N1CCOCC1`, the inhibition was -0.13%.

Take `CS(=O)(=O)Nc1ccc(-c2cc(-c3ccccc3)cc(C(N)=O)c2N)cc1`: the inhibition came to 2.91%.

Take `FC(F)(F)CNc1nccc(-c2cnn3ncccc23)n1`: the inhibition worked out at 5.24%.

Take `CS(=O)(=O)CCNCc1ccc(-c2ccc3ncnc(Nc4ccc(OCc5ccccc5)cc4)c3c2)o1`: the inhibition stood at 3.85%.

In the case of `CN(C)CCNC(=O)Nc1ccc(N(C)c2ccnc(Nc3ccc(CS(C)(=O)=O)cc3)n2)cc1`, the inhibition was found to be 4.8%.

As to `NC(=O)c1ccc2c(-c3ccnc(NCCCO)n3)c(-c3ccc(F)cc3)nn2c1`, the inhibition amounted to 14.9%.

Usually inhibition stands for the change of the read-out against control, counted positive when it falls.
